High-throughput results (PubChem)
This is one part of a sample in which hits are shown more often than they occur.
DT40 TDP1 no CPT – qHTS for Inhibitors of human tyrosyl-DNA phosphodiesterase 1 (TDP1): qHTS in cells in absence of CPT | DT40 Tdp1-/- hTDP1 cells, no CPT, ATP luminescence, 48 h | 15% of 420,000 active | Potency, µM (series often up to 46.2 µM), usual class: inhibitors; further: nearly all actives have a fitted effect of over 55% in size
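Camptothecin absent (DMSO only). Human TDP1-complemented DT40 knockout cells, 400 cells/well, 37 °C for minimum 48 hr; ATP measured via CellTiter-Glo, 30 min dark incubation, luminescence.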
ALOX12 inh – inhibitors of human 12S-lipoxygenase ALOX12; Potency, µM (doses to about 108 µM), actives largely listed as inhibitors; 1.1% of 580,000 active; purified 12hLO, xylenol orange hydroperoxide absorbance; AID 1671190
Target sequence (P18054 whole entry, looked up): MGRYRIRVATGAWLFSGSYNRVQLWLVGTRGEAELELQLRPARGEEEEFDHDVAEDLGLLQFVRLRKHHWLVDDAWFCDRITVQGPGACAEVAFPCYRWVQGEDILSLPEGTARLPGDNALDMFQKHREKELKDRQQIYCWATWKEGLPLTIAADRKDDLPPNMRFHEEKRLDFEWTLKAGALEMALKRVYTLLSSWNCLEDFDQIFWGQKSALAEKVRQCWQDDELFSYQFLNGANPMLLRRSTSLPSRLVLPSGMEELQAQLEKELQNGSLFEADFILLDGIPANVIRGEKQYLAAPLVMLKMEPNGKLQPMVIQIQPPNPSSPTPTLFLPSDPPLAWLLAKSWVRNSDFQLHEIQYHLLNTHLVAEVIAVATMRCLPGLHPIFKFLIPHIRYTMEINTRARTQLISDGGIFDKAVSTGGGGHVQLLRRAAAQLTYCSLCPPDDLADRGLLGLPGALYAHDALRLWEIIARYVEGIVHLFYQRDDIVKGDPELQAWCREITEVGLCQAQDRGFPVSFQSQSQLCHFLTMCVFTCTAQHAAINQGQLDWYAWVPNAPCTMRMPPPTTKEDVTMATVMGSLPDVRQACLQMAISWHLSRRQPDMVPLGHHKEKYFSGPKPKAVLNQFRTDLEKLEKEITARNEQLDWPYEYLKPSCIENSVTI
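Hydroperoxide product was detected by ferrous iron/xylenol orange as the 573 to 405 nm absorbance ratio. Arachidonic acid at 40 uM (final) was turned over for 30 min at room temperature by 150 nM human 12hLO, pH 7.0 Hepes buffer, after 15 min compound preincubation.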
HT1080-NT tox – kills 2HG-producing HT-1080-NT fibrosarcoma cells. HT-1080-NT fibrosarcoma viability, CellTiter-Glo ATP luminescence, 48 h. Potency, µM (top dose mostly 46.1 µM), hits mostly cytotoxic. 1.6% of 360,000 active. AID 686970;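 further: NT is the 2HG producing partner of a matched IDH1 knockdown line; nearly all actives have a fitted effect of over 55% in size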
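Fibrosarcoma NT cells, 750 per well in 5% FBS RPMI, were exposed to compound for 48 hours. Viability: CellTiter-Glo luminescence.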
DT40 TDP1 CPT – growth inhibition of DT40 Tdp1-/-;hTDP1 cells with camptothecin (screen for TDP1 inhibitors); chicken DT40 Tdp1-/-;hTDP1 cells + 20 nM CPT, ATP luminescence, 48 h; Potency, µM (doses to about 46.2 µM), actives largely listed as inhibitors; 12% of 420,000 active; AID 686979; further: nearly all actives have a fitted effect of over 55% in size
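Chicken DT40 Tdp1-/- cells complemented with human TDP1, 400 cells/well, exposed to compounds plus 20 nM camptothecin for at least 48 h at 37 C; viability read as ATP content by CellTiter-Glo luminescence.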
HT1080 IDH1KD tx – toxicity to HT-1080 IDH1 knockdown cells (counter line). HT-1080 IDH1 knockdown viability, ATP luminescence, 48 h. Potency, µM (titrated, usually from 46.1 µM), actives largely listed as cytotoxic. 2% of 360,000 active
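CellTiter-Glo luminescence after 48 h compound exposure at 37 degrees C of IDH1-knockdown HT-1080 cells in 5% FBS RPMI. %Activity scaled between DMSO wells and cell-free media wells, with curves fitted and assigned curve classes.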
IL-1B inflam inh – inhibitors of inflammasome signaling (IL-1 beta secretion); THP-1 LPS/ATP IL-1B secretion, AlphaLISA, 16 h; hits give low values; activity change, % at 57.5 µM; 4.7% of 360,000 active; AID 743279; in the data active means activity change below about -50%; inconclusive means mostly about -30% to -49%
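THP-1 cells pretreated 1 hr with compounds (up to 57.5 uM final), then stimulated with LPS (250 ng/mL final) plus ATP (1.25 mM final); secreted IL-1B measured by AlphaLISA after 16 hr, decreased signal indicating inhibition.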
Large screens that a line does not name were inactive; ! = not confirmed by another sample. Unless noted, the call rests on the fitted dose curve; in most records, active means well fitted curve in the direction sought with a large enough effect; inconclusive means small, poorly fitted or top-dose-only effect, or another doubt; inactive means no such curve, though single readings can be large; an effect the other way counts as inactive or inconclusive.

COC(=O)[C@]1(C)C[C@H]1[C@H](NP(=O)(c1ccccc1)c1ccccc1)c1ccccc1	DT40 TDP1 no CPT inconclusive, DT40 TDP1 CPT inconclusive
CN(Cc1ccccc1)Cc1cn(C[C@H]2CC3CCN2C[C@@H]3C(=O)NCc2ccc(F)cc2)nn1 (some centres not stated)	none (no result: DT40 TDP1 no CPT, HT1080-NT tox, DT40 TDP1 CPT, HT1080 IDH1KD tx, IL-1B inflam inh)
COc1cccc(S(=O)(=O)N2CCC3(C2)C(=O)N(C)c2ccc(OC)cc23)c1 (configuration not stated)	none (no result: DT40 TDP1 no CPT, HT1080-NT tox, DT40 TDP1 CPT, HT1080 IDH1KD tx, IL-1B inflam inh)
CCN(CC)C(=O)Oc1cc2c(-c3cc4cccc(OC)c4o3)cc(=O)oc2cc1C	DT40 TDP1 no CPT 23.1µM, DT40 TDP1 CPT 16.4µM
O=C(Nc1ccc2c(c1)OCCO2)c1cccn(Cc2cccc([N+](=O)[O-])c2)c1=O	DT40 TDP1 no CPT 13µM, DT40 TDP1 CPT inconclusive (no result: HT1080-NT tox, HT1080 IDH1KD tx, IL-1B inflam inh)
COc1ccccc1CN1CCN(C(=O)COc2ccc3ccccc3c2)CC1	ALOX12 inh inconclusive, DT40 TDP1 CPT inconclusive
COc1ccccc1C1Nc2ccccc2-n2c(-c3ccccc3)c3c(=O)n(C)c(=O)n(C)c3c21 (configuration not stated)	DT40 TDP1 no CPT 6.5µM (no result: HT1080-NT tox, HT1080 IDH1KD tx, IL-1B inflam inh)
COCCN1C[C@H]2CN(Cc3ccccn3)CCN2C1=O	none (no result: DT40 TDP1 no CPT, HT1080-NT tox, DT40 TDP1 CPT, HT1080 IDH1KD tx, IL-1B inflam inh)
CN1CCN2C(=O)N(c3ccccc3)C[C@H]2C1	none (no result: DT40 TDP1 no CPT, HT1080-NT tox, DT40 TDP1 CPT, HT1080 IDH1KD tx, IL-1B inflam inh)
COCCN1C[C@@H]2CN(C(=O)c3cnc[nH]c3=O)C[C@]2(C(=O)O)C1	none (no result: DT40 TDP1 no CPT, HT1080-NT tox, DT40 TDP1 CPT, HT1080 IDH1KD tx, IL-1B inflam inh)
COc1cc(C2C(C#N)=C(N)OC3=C2C(=O)CC(C)(C)C3)ccc1OC(=O)N1CCOCC1 (configuration not stated)	HT1080 IDH1KD tx inconclusive
COC(=O)C1=C(c2cc3ccccc3s2)C[C@@H]2CC[C@H]1N2C(=O)NCc1ccc(C(F)(F)F)cc1	DT40 TDP1 no CPT 18.4µM, ALOX12 inh inconclusive, HT1080-NT tox inconclusive, DT40 TDP1 CPT inconclusive, HT1080 IDH1KD tx inconclusive, IL-1B inflam inh -52.0
ClCCN1CCN(c2ccnc3cc(Cl)ccc23)CC1	DT40 TDP1 no CPT 15µM, DT40 TDP1 CPT 13µM, IL-1B inflam inh -50
C=C[C@@H]1C[C@@]1(C)[C@@H](NP(=O)(c1ccccc1)c1ccccc1)c1ccccc1	DT40 TDP1 no CPT 15µM, DT40 TDP1 CPT inconclusive
CCCCNC(=O)C1CCCN(Cc2nc(-c3ccc(Cl)cc3)oc2C)C1 (configuration not stated)	DT40 TDP1 no CPT 4.1µM, DT40 TDP1 CPT 6.5µM (no result: HT1080-NT tox, HT1080 IDH1KD tx, IL-1B inflam inh)
COc1ccc(NC(=O)N2[C@H]3CC[C@@H]2c2cnc(C)nc2C3)cc1OC	none (no result: DT40 TDP1 no CPT, HT1080-NT tox, DT40 TDP1 CPT, HT1080 IDH1KD tx, IL-1B inflam inh)
CC1=CC(=O)OC2CC3OC4C[C@@H](C)C5OC6CC7O[C@]8(C)C/C=C\C9OC%10CC%11OC(CC(C)CO)CC(O)[C@]%11(C)OC%10CC9OC8C[C@]7(C)O[C@]6(C)CCC5OC4C[C@]3(C)OC12 (some centres not stated)	DT40 TDP1 no CPT 21µM, DT40 TDP1 CPT 18µM
COc1cc(/C=C/c2nc3ccccc3c(=O)n2-c2cccc(O)c2)ccc1O	DT40 TDP1 no CPT 18µM, DT40 TDP1 CPT inconclusive, HT1080 IDH1KD tx inconclusive
CN(C)C(=O)Oc1ccc2oc(=O)cc(-c3cc4ccccc4o3)c2c1	none
CC(C)(C)n1cc(C(=O)c2ccccc2)cc1-c1ccccc1	DT40 TDP1 no CPT inconclusive, ALOX12 inh inconclusive, DT40 TDP1 CPT 26µM
COc1ccc([C@H]2C[C@@H](O)[C@@H](O)[C@@H]2NCC2CCCC2)cc1	none (no result: DT40 TDP1 no CPT, HT1080-NT tox, DT40 TDP1 CPT, HT1080 IDH1KD tx, IL-1B inflam inh)
Cc1ccsc1C(=O)C1CCCN(Cc2ccccc2O)C1 (configuration not stated)	DT40 TDP1 no CPT inconclusive
COC(=O)C1=C(c2cc3ccccc3s2)C[C@@H]2CC[C@H]1N2C(=O)N1CCC(C)CC1	DT40 TDP1 no CPT 2.59µM, DT40 TDP1 CPT 5.17µM
COc1ccc(OC)c(CN2CCN(C(=O)COc3cccc(C)c3)CC2)c1	DT40 TDP1 no CPT inconclusive, ALOX12 inh inconclusive, DT40 TDP1 CPT 26µM
COC(=O)C1=C(c2cc3ccccc3s2)C[C@@H]2CC[C@H]1N2C	none
Cc1cnc(C)c(Nc2nc(C(N)Cc3ccc(C(F)(F)F)cc3)cs2)n1 (configuration not stated)	DT40 TDP1 no CPT 12µM, ALOX12 inh inconclusive, HT1080-NT tox inconclusive, DT40 TDP1 CPT 12µM, HT1080 IDH1KD tx 16µM, IL-1B inflam inh inconclusive
CC(C)(C)c1ccccc1O	none
O=C(CSC1c2ccccc2-c2ccccc21)N/N=C/c1ccccc1O	DT40 TDP1 no CPT 6.5µM, HT1080-NT tox 4.5µM, DT40 TDP1 CPT 7.3µM, HT1080 IDH1KD tx inconclusive
NCCNc1ccc([N+](=O)[O-])c2cccnc12	DT40 TDP1 no CPT 20.6µM, DT40 TDP1 CPT inconclusive
COc1ccc([C@@H]2CN(C(=O)c3sccc3C)[C@@H]3C4CCN(CC4)[C@@H]32)cc1	none (no result: DT40 TDP1 no CPT, HT1080-NT tox, DT40 TDP1 CPT, HT1080 IDH1KD tx, IL-1B inflam inh)
c1ccc(CN2CCC3(CC(c4cccnc4)=NO3)C2)nc1 (configuration not stated)	none (no result: DT40 TDP1 no CPT, HT1080-NT tox, DT40 TDP1 CPT, HT1080 IDH1KD tx, IL-1B inflam inh)
